Rows were chosen to be rich in hits. Some 3.6% of all compounds tested hit in one or more screens of this group.
Pf apPOL inh – Pf-apPOL DNA polymerase inhibition; Recombinant Pf-apPOL, molecular beacon fluorescence, 1.5 h; inhibition, % at 10 µM; 0.25% of 210,000 active
mHTT CaM bind – mHTT-calmodulin interaction abrogation | P42858 | AlphaScreen His-mHTT/GST-CaM binding, luminescence | inhibition, % at 15 µM | 3.6% of 190,000 active;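 also: 0% = both proteins with DMSO and 100% = one protein alone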
* = called active by the depositor. Rule as the data show it: active = inhibition above about 50%; inactive = the rest.

What do the screens show for `O=S1(=O)N[C@@H](Cc2ccccc2)COc2cccc(N3CCN(Cc4ccccc4F)CC3)c21`?
Pf apPOL inh: -9.9; mHTT CaM bind: 88.9*

What do the screens show for `Clc1cccc(CN2CCc3nc(N4CCN(c5ccccc5)CC4)ncc3C2)c1`?
Pf apPOL inh: 1.7; mHTT CaM bind: 24.6

Results for O=[N+]([O-])c1ccc(N2CCCC2)c(OCCO)c1 ?
Pf apPOL inh: 2.4; mHTT CaM bind: 17.1

How did CN(C)C=C1Cc2ccccc2C1=O do in these assays?
Pf apPOL inh: -10.9

How did O=C(Nc1cccc(C(F)(F)F)c1)N1CCC(N2CCN(Cc3ccccc3)C2=O)CC1 do in these assays?
Pf apPOL inh: -3.7; mHTT CaM bind: -4.9

Results for O=C1NC2(CCN(Cc3ccccc3)CC2)N=C1c1cccc(Cl)c1 ?
Pf apPOL inh: -2.5; mHTT CaM bind: 9.6

Results for Cc1cccc(N2C(=O)NC(=O)/C(=C\c3ccc([N+](=O)[O-])s3)C2=O)c1 ?
Pf apPOL inh: -5.4; mHTT CaM bind: 25.0

Results for O=C(NCCN1CCCCC1)C1CCc2sc(C(=O)N3CCOCC3)cc2C1 (stereo not drawn) ?
Pf apPOL inh: -6.0; mHTT CaM bind: 3.0

What do the screens show for `COCC(O)CN1CCN(c2ccc(Cl)cc2[N+](=O)[O-])CC1` (stereo not drawn)?
Pf apPOL inh: -5.7; mHTT CaM bind: -8.2

How did C=CCOc1ccc(C(=O)Nc2ccccn2)cc1 do in these assays?
Pf apPOL inh: -5.4; mHTT CaM bind: -6.7

What do the screens show for `COc1cc(/C=C2/SC(=Nc3ccccc3Cl)NC2=O)cc(OC)c1`?
Pf apPOL inh: 4.5; mHTT CaM bind: 5.0

How did CCOc1ccc(C2=C(CN(C)C)C(c3ccc(F)cc3)c3ccccc3O2)cc1 (stereo not drawn) do in these assays?
Pf apPOL inh: -3.3; mHTT CaM bind: 91.0*

Results for CC(NS(=O)(=O)c1ccc(Br)cc1)C1C2CC3CC(C2)CC1C3 (stereo not drawn) ?
Pf apPOL inh: 14.2; mHTT CaM bind: 0.9

How did O=[N+]([O-])c1ccccc1C1Nc2c(cccc2[N+](=O)[O-])C2C=CCC21 (stereo not drawn) do in these assays?
Pf apPOL inh: 5.1; mHTT CaM bind: 65.0*

Results for O=c1oc2ccc(Cl)cc2n1CN1CCCCC1 ?
Pf apPOL inh: -4.5; mHTT CaM bind: 0.0

How did Cc1cccc(NCN2C(=O)S/C(=C\c3ccc(F)cc3)C2=O)c1 do in these assays?
Pf apPOL inh: -0.7; mHTT CaM bind: 55.0*

How did COc1ccc(C(=O)NC(Nc2ccc(C)cc2C)C(Cl)(Cl)Cl)cc1 (stereo not drawn) do in these assays?
Pf apPOL inh: 2.6; mHTT CaM bind: 8.0

What do the screens show for `O=C1C=CC(=O)C(C2=C3C(=O)N(CCc4c[nH]c5ccccc45)CC(=O)N3CCC2)=C1`?
Pf apPOL inh: -2.9; mHTT CaM bind: 63.0*

Results for CCOc1cc(CN2CCN(Cc3ccccc3[N+](=O)[O-])CC2)ccc1OC ?
Pf apPOL inh: 5.9; mHTT CaM bind: 9.2

What do the screens show for `CC(C)N1CCC(CC(=O)N2CCCC3(C2)Nc2ccccc2NC3=NC(C)(C)C)CC1` (stereo not drawn)?
Pf apPOL inh: -5.0; mHTT CaM bind: 46.1

What do the screens show for `CCNC(=O)Cn1cccc1-c1nc(-c2ccccc2)cs1`?
Pf apPOL inh: -3.0; mHTT CaM bind: -2.8

What do the screens show for `Cc1nc(-c2cnccn2)nc2c1CCC(=O)N2Cc1ccccn1`?
Pf apPOL inh: -21.6; mHTT CaM bind: 98.9*

What do the screens show for `N#CC1=C(N)Oc2n[nH]c(-c3ccccn3)c2C1c1ccco1` (stereo not drawn)?
Pf apPOL inh: -0.2; mHTT CaM bind: 91.0*

Results for CSc1nc2ccsc2c(=O)[nH]1 ?
Pf apPOL inh: 0.6

How did CN(C)c1ccc(C(=O)N2CCCC(c3ccnc(Nc4ccccc4F)n3)C2)cc1 (stereo not drawn) do in these assays?
Pf apPOL inh: -3.2; mHTT CaM bind: 60.2*

How did CCN1CC=C2C(C#N)=C(N)C(C#N)(C#N)C(c3ccncc3)C2C1 (stereo not drawn) do in these assays?
Pf apPOL inh: -1.0; mHTT CaM bind: 0.0

What do the screens show for `Fc1cccc(CN2CCc3nc(N4CCN(c5ccccn5)CC4)ncc3C2)c1F`?
Pf apPOL inh: -7.4; mHTT CaM bind: 29.0

How did Cc1ccnc(N2CCCC(C(=O)N3CC=C(c4ccccc4)CC3)C2)n1 (stereo not drawn) do in these assays?
Pf apPOL inh: -4.8; mHTT CaM bind: 68.1*

What do the screens show for `CNC(=O)N1CCc2[nH]cnc2C1c1ccncc1` (stereo not drawn)?
Pf apPOL inh: -1.8; mHTT CaM bind: -4.7

How did CCN(C)c1ccc(/C=C(\C#N)c2[nH]nc(N)c2C#N)cc1 do in these assays?
Pf apPOL inh: -3.2; mHTT CaM bind: 28.8

Results for Cc1ccc(-n2[nH]c(=O)c(C=c3c(C)c(C#N)c4nc5ccccc5n4c3=O)c2O)cc1C ?
Pf apPOL inh: -4.7; mHTT CaM bind: 46.0

Results for COc1ccccc1NC(=O)c1cc2c(n1C)CCN(Cc1ccc(C)cc1)C2 ?
Pf apPOL inh: -3.9; mHTT CaM bind: 24.9

What do the screens show for `COc1cccc(C2=NN(C(=O)CN3CCOCC3)C(c3ccccc3C)C2)c1` (stereo not drawn)?
Pf apPOL inh: -1.5; mHTT CaM bind: 37.6

Results for CC1=NN(c2ccccc2)C(=O)/C1=C/c1cccc(C(=O)O)c1 ?
Pf apPOL inh: 0.1; mHTT CaM bind: 5.0

How did Cc1ccc(S(=O)(=O)Nc2ccc(Nc3ccc(-n4cccn4)nn3)cc2)c(C)c1 do in these assays?
Pf apPOL inh: -1.5; mHTT CaM bind: 100.0*

Results for COc1cc2c(cc1OC)CN(C(=O)C(c1ccccc1)n1cccc1)CC2 (stereo not drawn) ?
Pf apPOL inh: 6.3; mHTT CaM bind: 65.3*

How did COc1ccc(OC)c(C=C2Oc3c(ccc4c3CN(CCN3CCOCC3)CO4)C2=O)c1 do in these assays?
Pf apPOL inh: -5.2; mHTT CaM bind: 53.5*

How did O=C(Cc1csc(NC(=O)c2ccc[nH]c2=O)n1)NCc1cccs1 do in these assays?
Pf apPOL inh: -5.3; mHTT CaM bind: 64.5*

What do the screens show for `COc1ccc(NC(=O)C2CCN(c3cc(N4CCCC4)ncn3)CC2)cc1OC`?
Pf apPOL inh: -8.1; mHTT CaM bind: 16.7

Results for COc1ccc(-c2[nH]ncc2-c2cnc(C)s2)c(O)c1 ?
Pf apPOL inh: -17.6; mHTT CaM bind: 7.4

Results for CCn1ccc(C(=O)N2CCCC2c2ccc(Cl)cc2)n1 (stereo not drawn) ?
Pf apPOL inh: 0.9; mHTT CaM bind: -3.4

Results for COc1ccccc1C=C1Oc2c(ccc3c2CN(Cc2cc(OC)c(OC)c(OC)c2)CO3)C1=O ?
Pf apPOL inh: -18.3; mHTT CaM bind: 54.7*

How did CNc1ccc([N+](=O)[O-])cc1-n1cc2c(c1-c1ccc(OC)cc1)c(=O)n(C)c(=O)n2C do in these assays?
Pf apPOL inh: -2.8; mHTT CaM bind: 36.0

What do the screens show for `Cc1cc(Br)c(S(=O)(=O)N2CCN(c3ccccc3)CC2)cc1C`?
Pf apPOL inh: -8.3; mHTT CaM bind: -2.5

How did Cc1ccc(Br)cc1N1CCC(C(=O)Nc2cccc(F)c2)C1=O (stereo not drawn) do in these assays?
Pf apPOL inh: -6.8; mHTT CaM bind: 30.7

What do the screens show for `C=C1CCN([C@@H](CC(C)C)C(=O)Nc2ccc(OC)cc2)S(=O)(=O)c2ccccc21`?
Pf apPOL inh: -4.1; mHTT CaM bind: 0.9

How did Cn1c(=O)c2c(-c3ccccc3)n(Cc3ccccc3)cc2n(C)c1=O do in these assays?
Pf apPOL inh: -8.6; mHTT CaM bind: 18.0

How did CCN(C)c1ccc(/C=C2/C(=O)N(c3ccc(Cl)c(Cl)c3)N=C2C)cc1 do in these assays?
Pf apPOL inh: -4.9; mHTT CaM bind: 61.0*

How did Nc1c2c3c(c(Cl)ccc3[nH]c1=O)C(=O)c1ccccc1-2 do in these assays?
Pf apPOL inh: 0.5; mHTT CaM bind: 13.0
